The assay addresses CCT7 (UniProt Q99832). Description: cross-linking mass spectrometry. The note with it: TSTO, in cells.
Chain of CCT7 (Q99832 whole entry): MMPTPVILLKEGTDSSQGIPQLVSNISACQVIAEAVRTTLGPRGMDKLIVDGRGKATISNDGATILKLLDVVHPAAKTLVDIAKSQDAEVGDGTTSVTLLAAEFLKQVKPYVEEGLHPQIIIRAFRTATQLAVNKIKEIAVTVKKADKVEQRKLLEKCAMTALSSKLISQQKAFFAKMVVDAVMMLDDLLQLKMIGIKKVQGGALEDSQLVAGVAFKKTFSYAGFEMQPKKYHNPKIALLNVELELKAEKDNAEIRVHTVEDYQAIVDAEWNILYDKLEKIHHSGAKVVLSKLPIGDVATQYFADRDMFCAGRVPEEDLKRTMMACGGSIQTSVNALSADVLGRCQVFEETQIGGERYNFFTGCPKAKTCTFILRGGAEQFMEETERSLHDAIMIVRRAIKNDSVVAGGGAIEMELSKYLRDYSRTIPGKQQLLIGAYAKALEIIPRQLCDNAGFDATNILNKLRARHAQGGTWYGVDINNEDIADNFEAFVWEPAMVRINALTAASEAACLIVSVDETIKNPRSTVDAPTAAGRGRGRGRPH
Chain of CCT5, P48643 (P48643 whole entry): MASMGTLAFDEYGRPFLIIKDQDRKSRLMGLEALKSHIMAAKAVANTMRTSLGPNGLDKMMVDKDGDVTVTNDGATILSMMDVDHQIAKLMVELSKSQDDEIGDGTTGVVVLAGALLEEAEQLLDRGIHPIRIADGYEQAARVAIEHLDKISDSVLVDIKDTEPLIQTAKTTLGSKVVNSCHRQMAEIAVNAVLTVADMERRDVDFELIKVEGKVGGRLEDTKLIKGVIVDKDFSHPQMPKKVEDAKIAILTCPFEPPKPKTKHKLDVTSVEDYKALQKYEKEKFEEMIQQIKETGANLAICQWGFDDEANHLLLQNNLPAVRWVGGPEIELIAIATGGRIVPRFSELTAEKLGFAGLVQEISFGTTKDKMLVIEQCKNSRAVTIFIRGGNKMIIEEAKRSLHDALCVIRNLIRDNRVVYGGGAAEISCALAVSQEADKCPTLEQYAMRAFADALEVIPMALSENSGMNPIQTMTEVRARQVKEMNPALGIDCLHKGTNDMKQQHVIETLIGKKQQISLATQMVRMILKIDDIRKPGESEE
Chain of CCT8, P50990 (P50990 whole entry): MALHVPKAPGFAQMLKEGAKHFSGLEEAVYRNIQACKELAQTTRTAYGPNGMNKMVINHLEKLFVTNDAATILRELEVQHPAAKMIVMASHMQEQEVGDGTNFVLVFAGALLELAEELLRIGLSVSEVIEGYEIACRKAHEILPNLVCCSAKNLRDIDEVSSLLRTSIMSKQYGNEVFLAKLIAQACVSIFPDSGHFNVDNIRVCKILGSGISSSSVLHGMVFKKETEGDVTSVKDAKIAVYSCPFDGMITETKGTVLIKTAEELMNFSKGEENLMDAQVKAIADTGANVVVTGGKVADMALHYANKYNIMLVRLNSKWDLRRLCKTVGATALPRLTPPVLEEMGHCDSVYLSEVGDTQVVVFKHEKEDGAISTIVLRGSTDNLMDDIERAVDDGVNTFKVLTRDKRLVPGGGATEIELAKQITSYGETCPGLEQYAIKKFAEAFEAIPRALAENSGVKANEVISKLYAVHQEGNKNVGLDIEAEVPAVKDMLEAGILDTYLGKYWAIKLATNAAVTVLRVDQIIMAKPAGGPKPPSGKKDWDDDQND
Chain of CCT2, P78371 (P78371 whole entry): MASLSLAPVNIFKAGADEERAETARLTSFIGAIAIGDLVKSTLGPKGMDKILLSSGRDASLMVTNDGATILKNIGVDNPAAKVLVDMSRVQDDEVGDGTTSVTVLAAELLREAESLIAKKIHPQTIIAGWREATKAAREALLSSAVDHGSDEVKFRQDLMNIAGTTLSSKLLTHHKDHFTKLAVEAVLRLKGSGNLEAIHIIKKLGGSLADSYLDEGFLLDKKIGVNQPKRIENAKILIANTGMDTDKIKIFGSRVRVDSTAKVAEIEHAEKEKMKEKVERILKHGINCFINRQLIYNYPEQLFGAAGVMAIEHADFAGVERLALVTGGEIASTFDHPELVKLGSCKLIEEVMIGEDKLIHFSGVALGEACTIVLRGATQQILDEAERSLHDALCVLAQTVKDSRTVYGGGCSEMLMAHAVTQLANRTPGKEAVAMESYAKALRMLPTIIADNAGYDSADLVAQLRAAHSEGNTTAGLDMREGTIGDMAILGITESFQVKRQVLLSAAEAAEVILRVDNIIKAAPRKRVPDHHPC
Chain of VBP1, P61758 (P61758 whole entry): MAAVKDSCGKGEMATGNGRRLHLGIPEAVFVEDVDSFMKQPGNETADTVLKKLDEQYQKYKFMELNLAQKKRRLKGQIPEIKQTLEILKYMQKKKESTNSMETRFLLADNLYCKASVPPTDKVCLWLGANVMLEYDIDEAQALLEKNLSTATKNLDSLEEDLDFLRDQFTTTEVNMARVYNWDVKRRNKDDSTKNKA
For VBP1, P61758, the cross-linked residues entry was “K189 - K292”.

Take CCT8, P50990: the cross-linked residues result is recorded as “K270 - K280”. CCT5, P48643: the cross-linked residues entry was “K232 - K250”. Take CCT2, P78371: the cross-linked residues entry is on record as “K248 - K250”.

The record behind these values is publication PMC12215968.
